Results taken from PubChem BioAssay AID1159580 (chemical genetic matrix, 2015).
Screen size: about 5,500 compounds; about 2,000 (36%) were called active. Roughly 18% stayed inconclusive and do not appear here. Rule as the data show it: active = normalized growth mostly below about 0.91 (no sharp cut-off); inconclusive = no clear call, values can overlap the other calls; inactive = mostly above about 0.92. The list shows a part of the results.

Assay: chemical genetic growth profiling, strain panel (AID 1159580);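 also: tested at 20 µM; growth read once vehicle control cultures reached saturation at 30 °C; 1 = growth at the plate median or of vehicle wells; lower values mean less growth of the strain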
Conditions: S. cerevisiae deletion strains, growth OD

Measured: normalized growth

CC(=O)OC1CCC2(O)CC1(C)CCC1C2CC1(C)C (stereo not given)
inactive: locus YAL021C, strain ccr4, stronger effect = lower value 1 | locus YAL026C, strain drs2, stronger effect = lower value 1.05 | locus YAL030W, strain snc1, stronger effect = lower value 1.02 | locus YBL061C, strain skt5, stronger effect = lower value 1.02 | locus YBR009C, strain hhf1, stronger effect = lower value 1.03 | locus YBR021W, strain FUR4, stronger effect = lower value 1 | locus YBR023C, strain chs3, stronger effect = lower value 1.02 | locus YBR171W, strain sec66, stronger effect = lower value 1.03 | locus YBR229C, strain ROT2, stronger effect = lower value 0.949 | locus YBR231C, strain swc5, stronger effect = lower value 1.05 | locus YBR279W, strain paf1, stronger effect = lower value 1.01 | locus YCL011C, strain gbp2, stronger effect = lower value 1.03 | locus YCL016C, strain dcc1, stronger effect = lower value 1.02 | locus YCL029C, strain bik1, stronger effect = lower value 0.974 | locus YCL061C, strain MRC1, stronger effect = lower value 1.02 | locus YCL069W, strain vba3, stronger effect = lower value 1.03 | locus YCR088W, strain abp1, stronger effect = lower value 1.02 | locus YDL005C, strain med2, stronger effect = lower value 1.02 | locus YDL035C, strain GPR1, stronger effect = lower value 0.958 | locus YDL040C, strain nat1, stronger effect = lower value 1.02 | locus YDL074C, strain BRE1, stronger effect = lower value 0.989 | locus YDL101C, strain DUN1, stronger effect = lower value 0.992 | locus YDL185W, strain tfp1, stronger effect = lower value 0.968 | locus YDL192W, strain arf1, stronger effect = lower value 0.981 | locus YDR001C, strain nth1, stronger effect = lower value 1.02 | locus YDR069C, strain doa4, stronger effect = lower value 1.03 | locus YDR101C, strain arx1, stronger effect = lower value 0.973 | locus YDR137W, strain rgp1, stronger effect = lower value 0.988 | locus YDR159W, strain sac3, stronger effect = lower value 1.06 | locus YDR162C, strain NBP2, stronger effect = lower value 0.938 | locus YDR195W, strain ref2 1.01 | locus YDR297W, strain sur2, stronger effect = lower value 1.01 | locus YDR318W, strain mcm21, stronger effect = lower value 0.977 | locus YDR334W, strain swr1, stronger effect = lower value 1.03 | locus YDR335W, strain msn5, stronger effect = lower value 1.04 | locus YDR388W, stronger effect = lower value 0.965 | locus YDR392W, strain spt3, stronger effect = lower value 0.955 | locus YDR502C, strain sam2, stronger effect = lower value 1.02 | locus YEL003W, strain gim4, stronger effect = lower value 1.04 | locus YEL037C, strain rad23, stronger effect = lower value 1.02 | locus YEL061C, strain CIN8 (second series), stronger effect = lower value 1.03 | locus YER015W, strain faa2, stronger effect = lower value 1.02 | locus YER016W, strain bim1, stronger effect = lower value 1.03 | locus YER110C, stronger effect = lower value 0.973 | locus YER111C, strain swi4, stronger effect = lower value 1.02 | locus YER155C, strain BEM2 (second series), stronger effect = lower value 1.05 | locus YER155C, strain BEM2, stronger effect = lower value 0.982 | locus YER167W, strain BCK2, stronger effect = lower value 0.975 | locus YFR010W, strain ubp6, stronger effect = lower value 1.04 | locus YGL078C, strain dbp3, stronger effect = lower value 1.02 | locus YGL086W, strain mad1, stronger effect = lower value 0.996 | locus YGL167C, strain pmr1, stronger effect = lower value 1.02 | locus YGL173C, strain kem1, stronger effect = lower value 1.04 | locus YGL227W, strain vid30, stronger effect = lower value 1.03 | locus YGL240W, strain doc1, stronger effect = lower value 1.03 | locus YGL248W, strain PDE1, stronger effect = lower value 1.01 | locus YGL253W, strain hxk2, stronger effect = lower value 1.07 | locus YGR135W, strain pre9, stronger effect = lower value 1.07 | locus YGR229C, strain SMI1, stronger effect = lower value 0.914 | locus YGR252W, strain gcn5, stronger effect = lower value 1.05 | locus YHR013C, strain ard1, stronger effect = lower value 1.03 | locus YHR027C, strain rpn1, stronger effect = lower value 1.02 | locus YHR079C, strain IRE1 (second series), stronger effect = lower value 0.982 | locus YHR094C, strain hxt1, stronger effect = lower value 0.976 | locus YHR129C, strain ARP1, stronger effect = lower value 0.988 | locus YHR142W, strain chs7, stronger effect = lower value 1.03 | locus YHR200W, strain rpn10, stronger effect = lower value 0.999 | locus YIL066C, strain RNR3, stronger effect = lower value 0.961 | locus YIL073C, strain SPO22, stronger effect = lower value 1.03 | locus YIL125W, strain kgd1, stronger effect = lower value 0.986 | locus YIR030C, strain dcg1, stronger effect = lower value 0.972 | locus YJL092W, strain hpr5, stronger effect = lower value 1.03 | locus YJL095W, strain BCK1 (second series), stronger effect = lower value 1.04 | locus YJL095W, strain BCK1, stronger effect = lower value 1.02 | locus YJL115W, strain asf1, stronger effect = lower value 1.01 | locus YJL129C, strain trk1, stronger effect = lower value 1.01 | locus YJL134W, strain LCB3, stronger effect = lower value 0.974 | locus YJL154C, strain vps35, stronger effect = lower value 1.03 | locus YJL164C, strain tpk1, stronger effect = lower value 1 | locus YJL166W, strain qcr8, stronger effect = lower value 1.03 | locus YJL168C, strain set2, stronger effect = lower value 0.991 | locus YJL187C, strain SWE1 (second series), stronger effect = lower value 1.01 | locus YJL187C, strain SWE1, stronger effect = lower value 1.03 | locus YKL009W, strain mrt4, stronger effect = lower value 0.976 | locus YKL068W, stronger effect = lower value 0.984 | locus YKL085W, strain MDH1 (second series), stronger effect = lower value 0.979 | locus YKL085W, strain MDH1, stronger effect = lower value 0.979 | locus YKL160W, strain elf1, stronger effect = lower value 1.01 | locus YKL190W, strain CNB1, stronger effect = lower value 0.981 | locus YKR001C, strain vps1, stronger effect = lower value 0.977 | locus YKR026C, strain gcn3, stronger effect = lower value 1.03 | locus YKR091W, strain srl3, stronger effect = lower value 1.02 | locus YLL001W, strain dnm1, stronger effect = lower value 1 | locus YLL026W, stronger effect = lower value 1.01 | locus YLL041C, strain sdh2, stronger effect = lower value 1.02 | locus YLR027C, strain aat2, stronger effect = lower value 1.05 | locus YLR039C, strain RIC1, stronger effect = lower value 0.945 | locus YLR058C, strain SHM2, stronger effect = lower value 0.978 | locus YLR102C, strain apc9, stronger effect = lower value 0.996 | locus YLR221C, strain rsa3, stronger effect = lower value 1.05 | locus YLR258W, strain gsy2, stronger effect = lower value 1.04 | locus YLR262C, strain YPT6 (second series), stronger effect = lower value 1.03 | locus YLR268W, strain sec22, stronger effect = lower value 0.943 | locus YLR320W, strain mms22, stronger effect = lower value 1.05 | locus YLR330W, strain CHS5, stronger effect = lower value 0.987 | locus YLR342W, strain FKS1 (second series), stronger effect = lower value 0.97 | locus YLR342W, strain FKS1, stronger effect = lower value 1.02 | locus YLR357W, strain rsc2, stronger effect = lower value 1.03 | locus YLR370C, strain arc18, stronger effect = lower value 1.02 | locus YLR371W, strain rom2, stronger effect = lower value 1.02 | locus YLR384C, strain iki3, stronger effect = lower value 1.01 | locus YLR418C, strain cdc73, stronger effect = lower value 1.04 | locus YML016C, strain PPZ1, stronger effect = lower value 0.974 | locus YML032C, strain rad52, stronger effect = lower value 0.985 | locus YML120C, strain ndi1, stronger effect = lower value 0.999 | locus YML124C, strain tub3, stronger effect = lower value 0.982 | locus YMR058W, strain fet3, stronger effect = lower value 1.04 | locus YMR078C, strain ctf18, stronger effect = lower value 0.997 | locus YMR125W, strain sto1, stronger effect = lower value 0.998 | locus YMR129W, stronger effect = lower value 1.02 | locus YMR205C, strain PFK2, stronger effect = lower value 1.04 | locus YMR223W, strain ubp8, stronger effect = lower value 1.02 | locus YMR231W, strain pep5, stronger effect = lower value 1.02 | locus YMR263W, strain SAP30, stronger effect = lower value 0.984 | locus YMR307W, strain GAS1, stronger effect = lower value 0.926 | locus YNL067W, strain RPL9B, stronger effect = lower value 1.01 | locus YNL071W, strain lat1, stronger effect = lower value 1.03 | locus YNL209W, strain ssb2, stronger effect = lower value 1.01 | locus YNL233W, strain BNI4, stronger effect = lower value 1.05 | locus YNL248C, strain rpa49, stronger effect = lower value 1.03 | locus YNL250W, strain rad50, stronger effect = lower value 0.956 | locus YNL271C, strain bni1, stronger effect = lower value 0.991 | locus YNL298W, strain CLA4, stronger effect = lower value 0.967 | locus YNL307C, strain MCK1, stronger effect = lower value 1.01 | locus YNL322C, strain KRE1 (second series), stronger effect = lower value 1.01 | locus YNR049C, strain mso1, stronger effect = lower value 1.05 | locus YNR052C, strain pop2, stronger effect = lower value 1.04 | locus YOL006C, strain TOP1, stronger effect = lower value 0.973 | locus YOL012C, strain htz1 0.722 | locus YOL147C, strain pex11, stronger effect = lower value 0.985 | locus YOR001W, strain rrp6, stronger effect = lower value 1.06 | locus YOR061W, strain CKA2, stronger effect = lower value 0.957 | locus YOR069W, strain VPS5, stronger effect = lower value 0.983 | locus YOR070C, strain gyp1, stronger effect = lower value 1.03 | locus YOR080W, strain dia2, stronger effect = lower value 1.02 | locus YOR083W, strain WHI5, stronger effect = lower value 1.06 | locus YOR106W, strain vam3, stronger effect = lower value 1.02 | locus YOR136W, strain idh2, stronger effect = lower value 0.992 | locus YOR144C, strain elg1, stronger effect = lower value 0.988 | locus YOR184W, strain ser1, stronger effect = lower value 0.909 | locus YOR265W, strain rbl2, stronger effect = lower value 1.02 | locus YOR270C, strain vph1, stronger effect = lower value 1.13 | locus YOR290C, strain snf2, stronger effect = lower value 1.03 | locus YOR316C, strain cot1, stronger effect = lower value 0.992 | locus YPL051W, strain arl3, stronger effect = lower value 1.01 | locus YPL055C, strain LGE1, stronger effect = lower value 0.932 | locus YPL078C, strain atp4, stronger effect = lower value 1 | locus YPL106C, strain sse1, stronger effect = lower value 0.991 | locus YPL240C, strain hsp82, stronger effect = lower value 1.02 | locus YPL241C, strain CIN2, stronger effect = lower value 0.997 | locus YPR119W, strain clb2, stronger effect = lower value 0.989 | locus YPR141C, strain kar3, stronger effect = lower value 0.977 | locus YPR163C, strain tif3, stronger effect = lower value 0.989 | locus YPR167C, strain met16, stronger effect = lower value 0.993 | strain wtn01, stronger effect = lower value 0.958
